# In PubChem BioAssay:
# Several values for one entry are separate records, joined by “and”; a condition that tells them apart may be missing. Equal entries are not always repeated. Results filed as inconclusive are left out. Activity calls are given as the source filed them. No cut-off is given here; in the data, nearly all actives have AC50 up to about 26 µM.
# Assay: growth inhibition of DIPG glioma cells, dose response, cell-based, SU-DIPG-XVII, MIPE5.0, CellTiter-Glo, qHTS (AID 1347060);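 for AC50: cells exposed to compound for 48 hours before viability readout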
# Conditions: SU-DIPG-XVII viability, CellTiter-Glo ATP luminescence
Structure (SMILES),AC50,outcome
CCCc1cc(C(=O)N[C@H](Cc2ccc(-c3cccc(OC(F)(F)F)c3)nc2)C(=O)N[C@@H]2CCNC2)sc1C,23.5 µM (active),
CCN(CC)CCNc1ccc(C)c2sc3ccccc3c(=O)c12,13.2 µM (active),
COCCNCc1ccc(-c2cc3nccc(Oc4ccc(NC(=O)C5(C(=O)Nc6ccc(F)cc6)CC5)cc4F)c3s2)nc1,7.42 µM (active),
Nc1nc(N)c2nc(-c3cccc(Cl)c3)c(N)nc2n1,1.32 µM (active),
CCCCNc1ncc2c(-c3ccc(CN4CCN(C)CC4)cc3)cn(C3CCC(O)CC3)c2n1 (centres undefined),1.48 µM (active) and 1.32 µM (active),
O=C(c1ccc(Nc2nc(C3CC3)cn3c(-c4cn[nH]c4)cnc23)c(F)c1)N1CCOCC1,5.25 µM (active),
COc1cc(OC)cc(N2CCN(C(=O)Nc3nc4cc(F)ccc4nc3OC)CC2)c1,0.833 µM (active),
Cn1nccc1Nc1nccc(-c2ccn([C@H](CO)c3ccc(Cl)c(F)c3)c(=O)c2)n1,18.6 µM (active),
COc1ccc(-c2cc(C(O)C3CCCCN3)c3ccccc3n2)cc1 (centres undefined),20.9 µM (active),
CCOC(=N)c1nc2ccc3ncnc(Nc4cc(F)c(F)cc4Cl)c3c2s1,16.6 µM (active),
COc1cc(C(=O)O)ccc1NC(=O)[C@@H]1N[C@@H](CC(C)(C)C)[C@](C#N)(c2ccc(Cl)cc2F)[C@H]1c1cccc(Cl)c1F,6.61 µM (active),
O=C(NOCCO)c1cc(CN2OCCCC2=O)c(F)c(F)c1Nc1ccc(I)cc1F,0.332 µM (active),
CCc1nc(C(N)=O)c(Nc2ccc(N3CCC(N4CCN(C)CC4)CC3)c(OC)c2)nc1NC1CCOCC1,2.35 µM (active),
CC(C)Nc1cc(-c2c[nH]c(C(=O)N[C@H](CO)c3cccc(Cl)c3)c2)c(Cl)cn1,1.48 µM (active),
CN1CCN(c2ccc3nc(-c4cc(C(C)(C)C)c(OCCCC(=O)NCCCN=[N+]=[N-])c(C(C)(C)C)c4)[nH]c3c2)CC1,10.5 µM (active),
C[C@@H]1COCCN1c1cc(=O)n2c(n1)N(Cc1cncc(Cl)c1)[C@H](C(F)(F)F)CC2,,inactive
Nc1nc2cc(-c3ccc4ncc(C(=O)N5CCOCC5)n4c3)ccc2o1,18.6 µM (active),
CC1=C(c2ccc(O)cc2)[C@H](c2ccc(OCCN3CCCCC3)cc2)Oc2cc(O)ccc21,20.9 µM (active),
CC(C)(O)CS(=O)(=O)Nc1ccc2c(c1)CCN(C(=O)COc1cccnc1)C2,0.263 µM (active),
CCc1cc(C(N)=O)ccc1-n1nc(C(C)C)c2c(-n3cnc(-c4cnn(C)c4)c3)ccnc21,1.86 µM (active),

Structure (SMILES),AC50,outcome
CCN(CC)CCNC(=O)c1c(C)[nH]c(/C=C2/C(=O)Nc3ccc(-c4csc(-c5ccccc5)n4)cc32)c1C,3.32 µM (active),
CC[C@@H](C)Nc1cc(C(=O)NC2CC3CC[C@@H](C2)N3c2ccc(C(=O)C3CC3)cn2)c(C)cc1C(N)=O (some centres undefined),0.118 µM (active),
CC1(C)OCCn2c1nc1c(N3CCOCC3)nc(-c3cnc(N)nc3)nc12,3.72 µM (active),
CCCCCCCOc1ccc(CCC(N)(CO)CO)cc1C(F)(F)F,8.33 µM (active),
O=C(/C=C\n1cnc(-c2cc(C(F)(F)F)cc(C(F)(F)F)c2)n1)N1CC(F)(F)C1,1.18 µM (active),
NS(=O)(=O)Oc1ccc2c3c(c(=O)oc2c1)CCCCC3,,inactive
CCOc1ccc(-n2c([C@@H](C)N(Cc3cccnc3)C(=O)Cc3ccc(F)c(C(F)(F)F)c3)nc3ncccc3c2=O)cc1,,inactive
CC(C)(C)C(=O)N1N=CC[C@H]1c1ccccc1,,inactive
O=C(COCC(=O)N1CCN(C(c2ccccc2)c2ccccc2)CC1)Nc1ccc(Cl)cc1C(=O)O,,inactive
COc1ccccc1C(=O)Nc1cc2c(cc1N1CCNC[C@H]1C)n(C)c(=O)n2C,,inactive
Cc1ccc(NC(=O)c2ccc3c(c2)OCCO3)cc1NC(=O)c1ccc2nc(OCCN3CCCC3)ccc2c1,0.129 µM (active),
CC1Oc2cc(cnc2N)-c2c(nn(C)c2C#N)CN(C)C(=O)c2ccc(F)cc21 (centres undefined),14.8 µM (active),
O=C(CCCc1ccc2cccnc2n1)NCc1cc(-c2ccc(F)c(C(F)(F)F)c2)no1,,inactive
CNS(=O)(=O)Nc1nccc(Cc2c(C)c3ccc(Oc4ncccn4)cc3oc2=O)c1F,1.48 µM (active),
CC(=O)Nc1cc(Oc2ccc3c(nc(Nc4ccc(F)cc4F)n3C)c2C)ccn1,0.372 µM (active),
O=C(NCc1ccc(S(=O)(=O)c2cccc(C(F)(F)F)c2)cc1)c1cnc2[nH]ncc2c1,0.0263 µM (active),
COc1ccc(N(C)c2nc(C)nc3ccccc23)cc1,0.00833 µM (active),
O=c1cc(N2CCOCC2)oc2c(-c3ccc4c(c3)OCCO4)csc12,5.25 µM (active),
CC(C)NC(=O)C1CCC(n2c(NC(=O)c3ccc(F)cc3)nc3ccc(CN4CCC(C(C)(C)O)CC4)cc32)CC1 (centres undefined),9.1 µM (active),
